The term AC50 denotes the concentration giving half of the maximal activity seen.

Inconclusive results are not listed. The source made the active and inactive calls. Rule for the calls, unless noted: active = hit-call score of the fitted dose curve at least 0.9, where 1 is the maximum; inconclusive = response in the unintended direction; inactive = score below 0.9.

A short description of test [1]: Tanguay_ZF_120hpf_SOMI_legacy: (Legacy) Oregon State University Tanguay Lab 120 Hour Post-fertilization zebrafish Assay for Somite Malformation (AID 2283647). In a few lines:
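Read-out: presence or absence of somite malformation in 120 hpf larvae, gain-of-signal relative to DMSO baseline. Embryos lacked chorion (pronase, 4 hpf) and were exposed statically from 6 hpf at 28C; dead larvae not scored.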

Test [2] in a line: Tanguay_ZF_120hpf_PFIN_legacy: (Legacy) Oregon State University Tanguay Lab 120 Hour Post-fertilization zebrafish Assay for Pectoral Fin Malformation (AID 2283648).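 Note: each larva judged yes or no for fin defect by brightfield with dead larvae skipped.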 In a few lines:
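Pectoral fin malformation was recorded as a binary endpoint at 120 hpf in wild-type Tropical 5D larvae, which had been dechorionated and exposed statically from 6 hpf at 28C in 0.64% DMSO. Dead embryos were excluded.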

Test [3] in a line: Tanguay_ZF_120hpf_CFIN_legacy: (Legacy) Oregon State University Tanguay Lab 120 Hour Post-fertilization zebrafish Assay for Caudal Fin Malformation (AID 2283649). In a few lines: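 Binary presence or absence of caudal fin malformation at 120 hpf, read by brightfield microscopy, with DMSO as baseline. Larvae came from 5D wild-type embryos exposed statically from 6 hpf at 28C after pronase dechorionation.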

The nature of test [4]: Tanguay_ZF_120hpf_PIG_legacy: (Legacy) Oregon State University Tanguay Lab 120 Hour Post-fertilization zebrafish Assay for Pigmentation Malformation (AID 2283650). In a few lines:
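Pigment malformation recorded as a binary call at 120 hpf in zebrafish (Tropical 5D) exposed singly from 6 hpf after pronase dechorionation. Static, sealed, 28C exposure, 0.64% DMSO; mortality excludes scoring; positive-direction fit against DMSO.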

Test [5] is described as follows: Tanguay_ZF_120hpf_CIRC_legacy: (Legacy) Oregon State University Tanguay Lab 120 Hour Post-fertilization zebrafish Assay for Circulatory Malformation (AID 2283651). In a few lines:
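Binary circulatory malformation call at 120 hpf by brightfield imaging of zebrafish larvae; chorion removed at 4 hpf, static exposure from 6 hpf in sealed dark plates at 28C, final DMSO 0.64%; non-mortality endpoints skipped if embryo died.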

Test [6] can be described thus: Tanguay_ZF_120hpf_SWIM_legacy: (Legacy) Oregon State University Tanguay Lab 120 Hour Post-fertilization zebrafish Assay for Swim Bladder Malformation (AID 2283654).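 Note: swim bladder malformation in each larva scored yes or no under brightfield.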 In a few lines: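 Scoring is binary for swim bladder defects at 120 hpf, by brightfield inspection of zebrafish larvae. Embryos were exposed singly from 6 hpf after pronase dechorionation, at 28C with 0.64% DMSO; mortality excluded scoring.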

The nature of test [7]: Tanguay_ZF_120hpf_TRUN_legacy: (Legacy) Oregon State University Tanguay Lab 120 Hour Post-fertilization zebrafish Assay for Truncated Body (AID 2283655). In a few lines:
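Truncated body is recorded as a binary endpoint at 120 hpf by brightfield imaging of wild-type 5D larvae. Exposure runs statically from 6 hpf at 28C with 0.64% DMSO; embryos dying earlier are not scored.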

Test [8] is described as follows: Tanguay_ZF_120hpf_NC_legacy: (Legacy) Oregon State University Tanguay Lab 120 Hour Post-fertilization zebrafish Assay for Notochord and Tail Malformation (AID 2283656). In a few lines: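 Binary scoring of notochord distortion by brightfield microscopy; embryos dying were not scored. Wild-type Tropical 5D embryos, chorion removed, exposed singly and statically from 6 to 120 hpf, 28C, sealed, 0.64% DMSO.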

Read-out in test [9]: ABC Transporter (ABCB1), ABCB1 (gene 5243)
Briefly: CLD_ABCB1_6hr: CellzDirect (CLD) Gene Expression Assay for ABC Transporter (ABCB1) at 6 hours (AID 2283659).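 Note: hits raise ABCB1 transcript above the DMSO vehicle baseline.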 In a few lines: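 ABCB1 transcript measured by quantitative nuclease protection assay, chemiluminescent read-out, 6 h after dosing human hepatocyte cultures (0.2% DMSO vehicle, daily redosing). Activity fitted as increase over DMSO baseline; cytotoxicity flagged by phase-contrast morphology.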

Read-out in test [10]: Broad substrate specificity ATP-binding cassette transporter ABCG2 (Homo sapiens) (UniProt Q9UNQ0)
Briefly: CLD_ABCG2_6hr: CellzDirect (CLD) Gene Expression Assay for ABC Transporter (ABCG2) at 6 hours (AID 2283660). In a few lines: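 ABCG2 mRNA induction measured by qNPA chemiluminescence in human primary hepatocyte cultures, 6 h post-dose. Chemicals tested at several concentrations against a 0.2% DMSO vehicle; positive-direction fit relative to DMSO.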

Test [11] in a line: Tanguay_ZF_120hpf_TR_legacy: (Legacy) Oregon State University Tanguay Lab 120 Hour Post-fertilization zebrafish Assay for Touch Response (AID 2283667). In a few lines:
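Binary touch-response endpoint in larvae at 120 hpf after static waterborne exposure from embryo stage (28°C, 0.64% DMSO vehicle, 5 uM trimethyltin chloride as positive control); embryos dead at 24 or 120 hpf excluded; fitted as gain versus DMSO.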

Read-out in test [12]: xenobiotic metabolism (CYP1A1), CYP1A1 (gene 1543)
Briefly: CLD_CYP1A1_6hr: CellzDirect (CLD) Gene Expression Assay for xenobiotic metabolism (CYP1A1) at 6 hours (AID 2283661).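 Note: potency for transcript induction above DMSO vehicle baseline.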 In a few lines: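 Read-out 6 h post-dose: qNPA chemiluminescent quantitation of transcript induction against 0.2% DMSO. Cells were cultured primary human hepatocytes from two separate donor preparations; phase-contrast morphology annotated apparent cytotoxicity.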

Test [13] relates to Thyroperoxidase (TPO), gene 54314. Briefly: CCTE_Simmons_AUR_rTPO: CCTE's Amplex UltraRed Assay for Thyroperoxidase (TPO) Inhibition, Simmons Lab (AID 2283662).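 Note: potency for loss of signal meaning inhibition of peroxidase activity.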 In a few lines: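 Endpoint is decreased Amplex UltraRed fluorescence after a 30-min, 37C reaction of rat thyroid microsomes with 300 uM H2O2. Eight test concentrations (5 nM–87.5 uM final) in 0.5% DMSO, three biological replicates each.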

The nature of test [14]: CCTE_Simmons_CellTiterGLO_HEK293T: Viability Assessment in CCTE's Assays for Thyroperoxidase (TPO) Inhibition, Simmons Lab (AID 2283665).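 For AC50: cells exposed to compound for 24 h before readout; actives reduce ATP signal below DMSO vehicle meaning cytotoxicity.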 In a few lines: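 Luciferase-coupled ATP content after 24 h exposure gives viability; 8-point series from 5 nM to 87.5 uM final in 0.5% DMSO. Human HEK293T cells, 1% FBS medium, three biological replicates, dichlone positive control.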
(Cellular ATP, detected with luciferase, serves as a proxy for viable cell number.)

Read-out in test [15]: kallikrein-3 (KLK3), KLK3 (gene 354)
Briefly: LTEA_HepaRG_KLK3: Life Technologies and Expression Analysis (LTEA) Assay for kallikrein-3 (KLK3) using HepaRG (AID 2283652; active = hit-call score of the fitted dose curve at least 0.9, where 1 is the maximum; inactive = score below 0.9). The conditions noted are these: mRNA level, 48 h; actives raise or lower the signal. In a few lines: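 KLK3 transcript levels were measured by TaqMan qRT-PCR with normalisation to three housekeeping genes. HepaRG cultures received chemicals for 48 h at up to 100 uM (half-log, 8 points, 0.5% DMSO vehicle), fitted in both directions against DMSO.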

Read-out in test [16]: solute carrier (SLC22A6), SLC22A6 (gene 9356)
Briefly: LTEA_HepaRG_SLC22A6: Life Technologies and Expression Analysis (LTEA) Assay for solute carrier (SLC22A6) using HepaRG (AID 2283653; active = hit-call score of the fitted dose curve at least 0.9, where 1 is the maximum; inactive = score below 0.9). The conditions noted are these: mRNA level, 48 h; actives raise or lower the signal. In a few lines: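 Read-out is SLC22A6 transcript level by qRT-PCR, normalised to three housekeeping genes and fitted for gain or loss relative to 0.5% DMSO vehicle. Human HepaRG cells received chemicals at up to 100 uM for 48 h.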

Read-out in test [17]: solute carrier (SLC10A1), SLC10A1 (gene 6554)
Briefly: LTEA_HepaRG_SLC10A1: Life Technologies and Expression Analysis (LTEA) Assay for solute carrier (SLC10A1) using HepaRG (AID 2283657; active = hit-call score of the fitted dose curve at least 0.9, where 1 is the maximum; inactive = score below 0.9). The conditions noted are these: mRNA level, 48 h; actives raise or lower the signal. In a few lines: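 SLC10A1 transcript measured by TaqMan qRT-PCR, housekeeping-normalised, after 48 h chemical treatment of human HepaRG cells. Eight concentrations (half-log, max 100 uM, 0.5% DMSO vehicle) in duplicate; fitted bidirectionally against DMSO baseline.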

Read-out in test [18]: matrix metalloproteinase-1 (MMP1), MMP1 (gene 4312)
Briefly: LTEA_HepaRG_MMP1: Life Technologies and Expression Analysis (LTEA) Assay for matrix metalloproteinase-1 (MMP1) using HepaRG (AID 2283658; active = hit-call score of the fitted dose curve at least 0.9, where 1 is the maximum; inactive = score below 0.9). The conditions noted are these: mRNA level, 48 h; actives raise or lower the signal. In a few lines:
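HepaRG, ~100,000 cells/well, 48 h pre-culture; serum-free induction medium; test chemical 8 conc (max 100 uM, half-log), duplicate, 48 h; 0.5% DMSO; qRT-PCR MMP1, housekeeping-normalized; gain/loss fit vs DMSO.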

Read-out in test [19]: xenobiotic metabolism (CYP1A2), CYP1A2 (gene 1544)
Briefly: CLD_CYP1A2_6hr: CellzDirect (CLD) Gene Expression Assay for xenobiotic metabolism (CYP1A2) at 6 hours (AID 2283663).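 Note: potency is for induction meaning a rise in mRNA above DMSO.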 In a few lines:
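mRNA levels quantified by quantitative nuclease protection assay with chemiluminescence, 6 h after dosing human primary hepatocyte cultures (two donors) across several concentrations, vehicle 0.2% DMSO. Induction fitted upward versus DMSO; phase-contrast cytotoxicity annotated.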

Chain of Broad substrate specificity ATP-binding cassette transporter ABCG2 (Homo sapiens) (Q9UNQ0 whole entry, looked up): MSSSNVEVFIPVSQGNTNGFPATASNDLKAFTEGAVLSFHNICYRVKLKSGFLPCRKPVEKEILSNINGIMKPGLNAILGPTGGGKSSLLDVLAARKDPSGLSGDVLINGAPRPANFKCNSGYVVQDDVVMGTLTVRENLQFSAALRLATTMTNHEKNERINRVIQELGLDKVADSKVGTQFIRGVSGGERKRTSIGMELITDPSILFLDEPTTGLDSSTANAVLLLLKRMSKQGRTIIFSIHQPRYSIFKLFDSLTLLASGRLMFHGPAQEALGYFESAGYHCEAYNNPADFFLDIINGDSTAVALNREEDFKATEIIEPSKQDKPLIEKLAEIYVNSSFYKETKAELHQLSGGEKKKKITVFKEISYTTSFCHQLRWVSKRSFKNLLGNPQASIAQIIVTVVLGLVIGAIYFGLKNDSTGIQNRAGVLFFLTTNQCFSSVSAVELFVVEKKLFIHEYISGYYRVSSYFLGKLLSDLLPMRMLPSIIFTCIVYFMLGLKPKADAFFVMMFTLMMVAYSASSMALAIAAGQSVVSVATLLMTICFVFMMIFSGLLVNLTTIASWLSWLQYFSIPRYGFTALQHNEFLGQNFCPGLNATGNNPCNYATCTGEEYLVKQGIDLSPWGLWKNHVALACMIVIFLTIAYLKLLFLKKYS

`CCCC(=NOCC)C1=C(O)CC(CC(C)SCC)CC1=O` (configuration not stated): the call in test [1], in test [2], in [3], in test [4], in test [5] and in test [6] was inactive. Moreover, the call in test [7], in test [8], in test [9], in test [10] and in test [11] was inactive.
On to `COc1ccc(-c2ccccc2)cc1NNC(=O)OC(C)C`, for which the result in test [1], in test [2], in test [3], in test [4], in test [5] and in [6] was inactive. Moreover, the compound was called inactive in test [7], in [8], in test [9], in test [10] and in [11]. The AC50 in [12] is 0.429 µM (active); in test [13], 1.84 µM (active); in test [14], 42.4 µM (active).
Regarding `CCC(C)n1c(=O)[nH]c(C)c(Br)c1=O` (configuration not stated), the compound was called inactive in [1], in [2], in test [3], in [4], in [5] and in [15]. For the same compound, the outcome in test [16], in [6], in [18] and in test [11] was inactive. In addition, the AC50 in test [17] was 21 µM (active); in test [12] it was 7.21 µM (active).
Consider `CCOP(=O)(OCC)Oc1nc(Cl)c(Cl)cc1Cl`, for which the outcome in test [1], in test [2], in test [3], in test [4], in test [5] and in test [6] was inactive. Further, the outcome in test [7], in [8], in test [9], in test [10] and in test [11] was inactive. Further, the AC50 in test [12] is 3.92 µM (active); in [13], 29 µM (active); in [19], 5.84 µM (active); in test [14], 81.5 µM (active).
With `COc1cc(OC)nc(NC(=O)NS(=O)(=O)c2ncccc2OCC(F)(F)F)n1`, the compound was classed as inactive in test [1], in [2], in test [3], in [4], in test [5] and in test [6]. Moreover, the compound was classed as inactive in [7], in [8] and in test [11].
`CCCCC(C#N)(Cn1cncn1)c1ccc(Cl)cc1` (configuration not stated): the compound was called inactive in test [1], in test [3], in [4], in test [5], in [16] and in test [6]. Moreover, the outcome in [8], in test [18] and in test [9] was inactive. In addition, the AC50 in test [2] was 24.1 µM (active); in test [7], 48 µM (active); in test [17], 83.9 µM (active); in test [12], 3.97 µM (active); in test [11], 50.7 µM (active).
For the compound `COC(=O)c1c(C(F)F)nc(C(F)(F)F)c(C2=NCCS2)c1CC(C)C`, the compound was called inactive in test [1], in test [2], in [3], in [4], in test [5] and in [6]. For the same compound, the result in [7], in test [8] and in test [9] was inactive. Also, the AC50 in test [12] is 1.91 µM (active); in test [19], 0.665 µM (active).
In the case of `N#Cc1c[nH]cc1-c1cccc2c1OC(F)(F)O2`, the call in [1], in [2], in [3], in [4], in [5] and in [6] was inactive. Moreover, the call in test [7] and in test [11] was inactive. Also, in test [12], the AC50 is 0.9 µM (active).
As to `CCOP(=S)(OCC)Oc1nc(Cl)n(C(C)C)n1`, the result in [1], in [2], in test [3], in test [4], in test [5] and in [16] was inactive. The result in [6], in [8], in [18], in test [9], in test [10] and in [14] was inactive. For the same compound, the outcome in test [11] was inactive. The AC50 is 8.3 µM (active) in test [7], 30.4 µM (active) in test [17], 2.55 µM (active) in test [12] and 31.2 µM (active) in test [13].

Values taken from PubChem BioAssay (EPA / NIEHS).
